Screening data: PubChem BioAssay, The Scripps Research Institute Molecular Screening Center
An excerpt weighted towards active compounds, which were near 3.4% of everything screened.
FBW7 activator: human FBW7 E3 ligase activation, primary screen; AlphaScreen FBW7–phospho-cyclin E peptide binding, activator screen; hit rate 0.13% among 650,000; AID 1259310; normalized activity (activation), % at 26.1 µM; Q969H0; in the data active = normalized activity above about 1.9%;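 note: purified mutant Fbw7 with reduced substrate affinity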
MITF inh: blocks human microphthalmia-associated transcription factor; O75030; AlphaScreen MITF homodimerization, bead proximity signal; inhibition, % at 2.6 µM; hit rate 0.91% among 650,000; AID 1259374; in the data active = inhibition above about 50%;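 note: 0% = vehicle wells with protein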
GPR151 ag: human GPR151 activation | AID 1508602 | hit rate 1% among 650,000 | PathHunter beta-arrestin GPR151 cells, luminescence | activation, % at 11.2 µM | Q8TDV0; in the data active = activation above about 4.9%;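 note: 0% = median of compound wells and 100% = cells with positive control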
TEAD-YAP block: TEAD-YAP interaction inhibition | HEK-TIYL cells, TEAD-Gal4/YAP UAS-luciferase luminescence | inhibition, % at 9.12 µM | hit rate 1.4% among 640,000; in the data active = inhibition above about 32%;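 note: 0% = median of test compound wells and 100% = reference inhibitor wells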
GPR151 confirm: confirmation of human GPR151 activators; shares compounds with GPR151 ag; GPR151 PathHunter beta-arrestin cells, luminescence, 90 min; % of EA-reagent control over plate median; activation, % at 11.2 µM; 6,700 tested, under 10 active;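 active = mean percent activation across replicates above the confirmation screen cutoff of 4.91%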
GPR119 counter: GPR119 activation, counter-screen for GPR151 activators | shares compounds with GPR151 ag | GPR119 PathHunter beta-arrestin cells, luminescence, 90 min; 0 = compound-well median, 100 = enzyme-acceptor control | activation, % at 11.2 µM | hit rate 0.3% among 6,700 | AID 1508611;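 active = mean percent activation in the counterscreen above 29.09%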;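 note: counterscreen on off-target GPR119 to flag nonselective hits from the GPR151 activator screen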
Target sequence (Q8TDV5 whole entry, looked up): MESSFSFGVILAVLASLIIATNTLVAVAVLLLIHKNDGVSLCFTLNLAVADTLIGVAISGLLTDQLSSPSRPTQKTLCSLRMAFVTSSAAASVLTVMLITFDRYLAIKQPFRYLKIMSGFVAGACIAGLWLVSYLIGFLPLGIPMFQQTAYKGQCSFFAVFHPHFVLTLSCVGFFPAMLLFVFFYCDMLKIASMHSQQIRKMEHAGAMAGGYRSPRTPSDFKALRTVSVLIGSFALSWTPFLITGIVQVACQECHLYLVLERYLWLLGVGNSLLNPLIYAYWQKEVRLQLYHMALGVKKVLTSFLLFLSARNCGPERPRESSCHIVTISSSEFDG
An asterisk follows results filed as active.

Results for Cc1ccc(-c2oc3ccccc3c(=O)c2OC(=O)CN2C(=O)c3ccccc3C2=O)cc1 ?
FBW7 activator: 0; MITF inh: 20; GPR151 ag: 11*; TEAD-YAP block: -17; GPR151 confirm: -1; GPR119 counter: -6

Results for COc1ccc(OC)c(NC(=O)COc2ccccc2C(C)(C)C)c1 ?
FBW7 activator: 0; MITF inh: 17; GPR151 ag: -1; TEAD-YAP block: -4

What do the screens show for `COC(=O)c1c(NC(=O)c2ccc(C)cc2)sc2c1CCCCC2`?
FBW7 activator: 0; MITF inh: 6; GPR151 ag: -1; TEAD-YAP block: -1

How did O=C1N(C2Cc3ccccc3C2)C[C@@H]2C[C@@H](c3ccccc3F)N3CCC[C@@]123 do in these assays?
FBW7 activator: 0; MITF inh: -1; GPR151 ag: 15*; TEAD-YAP block: 3; GPR151 confirm: 0; GPR119 counter: -5

What do the screens show for `CC1=C(C(=O)Nc2ccccc2C)C(c2ccccc2)C(C#N)=C(SCC(=O)Nc2cc(C)ccc2C)N1` (stereo not given)?
FBW7 activator: 0; MITF inh: 6; GPR151 ag: 12*; TEAD-YAP block: 9; GPR151 confirm: -1; GPR119 counter: -7

Results for CSc1nsc(NC(=O)c2ccc(F)cc2F)n1 ?
FBW7 activator: 0; MITF inh: 2; GPR151 ag: -10; TEAD-YAP block: -64

How did CC(C)c1ccc(-c2c(C#N)c(N)nc3sc(C(=O)Nc4ccc(Cl)cc4)c(N)c23)cc1 do in these assays?
FBW7 activator: 0; MITF inh: 3; GPR151 ag: 0; TEAD-YAP block: 1

What do the screens show for `CC(=O)Nc1ccc(NS(=O)(=O)c2ccc([N+](=O)[O-])cc2)cc1`?
FBW7 activator: 1; MITF inh: 13; GPR151 ag: 18*; TEAD-YAP block: 8; GPR151 confirm: 1; GPR119 counter: 1

How did CC(C)c1ccc(-n2cc(-c3ccc(C(=O)N4CCCC4)cn3)cn2)cc1 do in these assays?
FBW7 activator: 0; MITF inh: 8; GPR151 ag: 6.2*; TEAD-YAP block: 19; GPR151 confirm: 0; GPR119 counter: 7

What do the screens show for `CC(=O)Nc1ccc(OC(=O)N2CCC(C)CC2)cc1`?
FBW7 activator: 0; MITF inh: 7; GPR151 ag: 5.3*; TEAD-YAP block: 23; GPR151 confirm: 1; GPR119 counter: 1

How did Cc1cc2nc(C3CCCN3C(=O)CN3CCCCC3)[nH]c2cc1C (stereo not given) do in these assays?
FBW7 activator: 0; MITF inh: 7; GPR151 ag: 0; TEAD-YAP block: -3

What do the screens show for `COc1ccc(CCNC(=O)c2cncc(Nc3ncccn3)c2)cc1`?
FBW7 activator: 0; MITF inh: -1; GPR151 ag: 6.9*; TEAD-YAP block: 1; GPR151 confirm: -1; GPR119 counter: -9

How did CCCCN(CC)c1cnn(-c2ccccc2)c(=O)c1N do in these assays?
FBW7 activator: 0; MITF inh: 13; GPR151 ag: 9.2*; TEAD-YAP block: -5; GPR151 confirm: 0; GPR119 counter: -1

What do the screens show for `O=C(NCc1ccco1)/C(=C\c1ccc(Br)cc1)NC(=O)c1ccccc1`?
FBW7 activator: 0; MITF inh: 0; GPR151 ag: 7.0*; TEAD-YAP block: 1; GPR151 confirm: 1; GPR119 counter: -2

What do the screens show for `COC(=O)C1=C(N)OC2=C(C(=O)CC(C)(C)C2)C1c1ccc(SC)cc1` (stereo not given)?
FBW7 activator: 0; MITF inh: 4; GPR151 ag: 0; TEAD-YAP block: 7

How did Cc1nc2c(C(=O)O)cnn2c(C)c1Cc1cccc(F)c1 do in these assays?
FBW7 activator: 0; MITF inh: 33; GPR151 ag: 0; TEAD-YAP block: -6

Results for Cc1c(NC(=O)c2ccc(OCc3c(F)cccc3Cl)cc2)c(=O)n(-c2ccccc2)n1C ?
FBW7 activator: 0; MITF inh: 4; GPR151 ag: 8.3*; TEAD-YAP block: 5; GPR151 confirm: 2; GPR119 counter: -2

What do the screens show for `CN1C(=N)N(c2nc(N(C)C)nc(N(C)C)n2)CC1=O`?
FBW7 activator: 0; MITF inh: -3; GPR151 ag: 1; TEAD-YAP block: 2

What do the screens show for `O=C(O)CCCCCN1C(=O)C(O)=C(C(=O)/C=C/c2ccccc2)C1c1ccccc1Cl` (stereo not given)?
FBW7 activator: 0; MITF inh: -9; GPR151 ag: 5.0*; TEAD-YAP block: 6; GPR151 confirm: 1; GPR119 counter: 11

What do the screens show for `COc1ccc(Br)c(/C=N/NC(=O)COc2cccc(Br)c2)c1`?
FBW7 activator: 0; MITF inh: -6; GPR151 ag: -1; TEAD-YAP block: -14

How did COC(=O)c1ccccc1NC(=O)C(C)N(c1ccc(Cl)cc1)S(C)(=O)=O (stereo not given) do in these assays?
FBW7 activator: 0; MITF inh: -1; GPR151 ag: 6.8*; TEAD-YAP block: 3; GPR151 confirm: 0; GPR119 counter: 8

What do the screens show for `CCC(=O)Nc1sc2c(c1C(=O)Nc1ccc(OC)cc1)CCC(C(C)(C)C)C2` (stereo not given)?
FBW7 activator: 0; MITF inh: 1; GPR151 ag: 8.8*; TEAD-YAP block: -1; GPR151 confirm: -2; GPR119 counter: -11

What do the screens show for `COc1ccc(C(=O)COC(=O)C(Cc2ccccc2)NC(=O)C23CC4CC(CC(C4)C2)C3)cc1` (stereo not given)?
FBW7 activator: 0; MITF inh: 9; GPR151 ag: 0; TEAD-YAP block: 1

What do the screens show for `CCOC(=O)C1(CCCc2ccccc2)CCN(C(=O)CCn2cnnn2)CC1`?
FBW7 activator: 0; MITF inh: 7; GPR151 ag: 1; TEAD-YAP block: 1

How did CCCCC1=CC2=CC(=O)C(C)(OC(=O)CCc3ccccc3)C(=O)C2=CO1 (stereo not given) do in these assays?
FBW7 activator: 0; MITF inh: 3; GPR151 ag: 8.4*; GPR151 confirm: 0; GPR119 counter: 4

How did c1csc(CNc2ncc(-c3ccsc3)n3ccnc23)c1 do in these assays?
FBW7 activator: -1; MITF inh: 14; GPR151 ag: 0; TEAD-YAP block: -75

How did C=C(C)C(=O)OC[C@@H]1CN2[C@@H](CC[C@@H](C)[C@@H]2c2ccc(Br)cc2)C(=O)O1 do in these assays?
FBW7 activator: 0; MITF inh: 23; GPR151 ag: -1

How did CCOc1cccc2sc(N(CCN(C)C)C(=O)c3cc(Cl)ccc3[N+](=O)[O-])nc12 do in these assays?
FBW7 activator: 0; MITF inh: 16; GPR151 ag: 7.1*; TEAD-YAP block: 5; GPR151 confirm: 1; GPR119 counter: 7

What do the screens show for `c1ccc(CNc2nc(NC3CCN(Cc4ccccc4)CC3)nc3c2ncn3C2CCCCC2)cc1`?
FBW7 activator: 0; MITF inh: 27; GPR151 ag: -1; TEAD-YAP block: -9

Results for CC(C)(C)NS(=O)(=O)c1ccc(NC(=O)c2ccc([N+](=O)[O-])cc2)cc1 ?
FBW7 activator: 1; MITF inh: 13; GPR151 ag: 2; TEAD-YAP block: 7
